# Screens: PubChem BioAssay, National Center for Advancing Translational Sciences (NCATS)
# Pf growth 48h = P. falciparum growth inhibition at 48 hours (one generation); P. falciparum luciferase growth in erythrocytes, 48 h; Potency, µM (top dose mostly 28.7 µM), for the others: at the highest dose activity change, negative = inhibition, most hits filed as inhibitors; hit rate 5.9% among 310,000; further: potency means the concentration at half of the fitted maximal effect; on the % scale 0 is the no-effect control and ±100 the full control effect
#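 Growth was read as firefly luciferase luminescence after a 48 h, 37 C, 5% CO2 exposure of compounds to reporter-bearing P. falciparum cultures (0.1% parasitemia, 2% hematocrit final) in Albumax-supplemented RPMI 1640.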
# NS1 inh = inhibitors of influenza NS1 protein function; Potency, µM (doses to about 46.1 µM), for inactives: at the highest dose activity, positive = more growth; hit rate 0.4% among 270,000; AID 2326; calls by dose curve; further: potency means the concentration at half of the fitted maximal effect; actives are rising curves; nearly all actives have a fitted effect of over 50% in size
#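 A cell-based growth assay was used: compounds that relieve NS1-induced slow growth of budding yeast raise OD600. Assay medium was yeast nitrogen base with ammonium sulphate and -URA supplement, pH 6.0, with 2% galactose.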
# CHX counter = counter-screen for Shiga toxin inhibitors: cycloheximide protein synthesis inhibition. cell reporter, cycloheximide protein synthesis inhibition counterscreen. max response, %. hit rate 12% among 300,000; in the data active means max response mostly above about 13%, no sharp cut-off; inactive means mostly below about 14%; further: read at 38.3 µM for the half of the compounds with a filed dose; 0% is about no effect
# Sm TGR block = S. mansoni TGR enzyme inhibition. Q962Y6. purified TGR, DTNB reduction, TNB absorbance 405 nm. Potency, µM (top dose mostly 114 µM), without a hit: at the top dose activity change, negative = inhibition, hits mostly inhibitors. hit rate 3% among 360,000; further: potency means the concentration at half of the fitted maximal effect; on the % scale 0 is the no-effect control and ±100 the full control effect; nearly all actives have a fitted effect of over 60% in size
#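 TGR 20 nM + NADPH 100 uM (dispensed conc.), cpd preinc 15 min RT; start with NADPH (500 uM addition) then DTNB (15 mM addition). Kinetic TNB absorbance, 405 nm filter. Four-parameter Hill fit across titration.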
# Pf growth 96h = P. falciparum growth inhibition at 96 hours | P. falciparum luciferase reporter growth, 96 h | Potency, µM (titrated, usually from 28.7 µM), without a hit: top-dose activity change, negative = inhibition, actives largely listed as inhibitors | hit rate 6.9% among 320,000; further: potency means the concentration at half of the fitted maximal effect; on the % scale 0 is the no-effect control and ±100 the full control effect
#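 Readout is luminescence from an integrated firefly luciferase in P. falciparum. Red cells, 2% hematocrit and 0.05% parasitemia final, were cultured with compound through two parasite generations (96 hours) at 37 C, 5% CO2.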
# Shiga inhibitor = Shiga toxin inhibition. inhibition, % at 38.7 µM. Vero cells, Shiga toxin protein synthesis inhibition reporter. hit rate 9.2% among 290,000; in the data active means inhibition mostly above about 28%, no sharp cut-off; inactive means mostly below about 43%; further: 0% is about no effect
# An asterisk follows results filed as active; ? = inconclusive; · = no result shown; [ ] = dose if it differs, or a comment. Shown are actives, neighbours in structure and some others; about 21% of the full set was active somewhere. Unless noted, the call rests on the fitted dose curve; in most records, active means well fitted curve in the direction sought with a large enough effect; inconclusive means small, poorly fitted or top-dose-only effect, or another doubt; inactive means no such curve, though single readings can be large; an effect the other way counts as inactive or inconclusive.
SMILES,Pf growth 48h,NS1 inh,CHX counter,Sm TGR block,Pf growth 96h,Shiga inhibitor
COc1ccccc1CNC(=O)c1ccc2[nH]c(C)c(C)c2c1,·,·,·,1%,·,·
COc1ccc(/C=N/NC(=O)c2cc(C(C)(C)C)[nH]n2)cc1COc1ccc(F)cc1F,?,·,13,2%,13µM*,29
COc1ccc(S(=O)(=O)Nc2cc(Sc3ncn[nH]3)c(O)c3ccccc23)cc1,·,-189%,42,0.5µM*,2.9µM*,43
CC(NC(=S)Nc1ccccc1Cl)C(c1cccs1)N1CCCC1 (stereo not drawn),?,-13%,-2,-3%,12µM*,10
CC(CCc1ccccc1)NC(=O)c1cccs1 (stereo not drawn),3%,-23%,-4,7%,?,-2
CN(C)c1cccc(C(=O)n2cc(C(=O)c3cc(F)ccc3O)cn2)c1,68%,-38%,20,-6%,-4%,97*
S=C(Nc1ccc(CN2CCCCC2)cc1)Nc1cccc(Cl)c1Cl,?,-5%,1,25µM*,114%,-10
COc1ccccc1C(=O)Nc1ccc(C(=O)c2ccccc2)cc1,-28%,-2%,27*,·,-2%,62*
Nc1ccc(C(=O)C[C@H](N)C(=O)O)cc1O,·,-1%,·,·,·,·
O=C(O)CCC(=O)Nc1sc2c(c1C(=O)Nc1cccc3ccccc13)CCCCC2,6%,23%,20,-8%,?,23
COc1ccc(NC(=O)CSc2ncc3c(n2)-c2ccccc2N(C)S3(=O)=O)cc1Cl,·,·,·,10%,·,·
CCOC(=O)NC(C(Cl)(Cl)Cl)S(=O)(=O)c1ccccc1 (stereo not drawn),-22%,1%,18*,25µM*,-3%,50*
Cc1ccc(S(=O)(=O)N(C)C)cc1NC(=O)c1ccccc1SCC(=O)N1CCCC1,?,·,·,0%,?,·
CC(C)(C)OC(=O)N[C@@H](CCCCNC(=O)OCc1ccccc1)c1nnc([C@H](CCCCNC(=O)OCc2ccccc2)NC(=O)OC(C)(C)C)o1,?,-33%,-2,-10%,2.6µM*,-2
CCC(C)(C)C1CCC2(CC1)NC(=O)N(CC(=O)N(C)CC(=O)Nc1ccccc1C(F)(F)F)C2=O (stereo not drawn),3%,-10%,58*,3%,?,53*
O=C(CCS(=O)(=O)c1ccccc1Cl)NCCC1=CCCCC1,43%,-4%,35*,-27%,62%,61*
Cc1ccccc1C(=O)Nc1cccc(-c2cn3ccccc3n2)c1,-2%,-42%,21*,·,-58%[1.15 µM],42
O=c1[nH]c(SCc2ccc(Cl)cc2)nc2[nH]ncc12,?,·,19*,-1%,?,27
c1ccc(COc2ccc(OCCN3CCCCC3)cc2)cc1,44%,13%,87*,7%,?,47*
COc1cc2nc(SCC(=O)Nc3ccc(F)cc3)n3nc(CCn4c(C)nc5ccccc54)nc3c2cc1OC,·,·,·,0%,·,·
COc1ccc(C(C)=O)cc1COC(=O)CNC(=O)c1ccc(F)cc1,0%,-2%,2,?,-27%,-5
Cn1c(=O)n(C/C=C/c2ccccc2)c(=O)c2c1nc1n2CCCN1Cc1ccccc1,13µM*,?,-10,-6%,15µM*,-24
Cc1ccc(/C=C/C2=NN(Cc3ccccc3)C(=O)CC2)cc1,-10%,12%,4,3%,·,3
O=C(CSc1ccccc1)NCc1ccc(F)cc1,85%,-6%,40*,·,5%,80*
CCN(C(=O)/C=C/c1ccccc1)C1CCCCC1,84%,1%,6.9*,3%,13µM*,36
SMILES,Pf growth 48h,NS1 inh,CHX counter,Sm TGR block,Pf growth 96h,Shiga inhibitor
O=C(CCCC(=O)OCC(=O)c1ccc(Cl)cc1)NC1CCCCC1,23%,-7%,6,5%,12µM*,14
O=c1c2cnn(-c3ccccc3)c2nc(-c2cccs2)n1-c1cccc(Cl)c1,13µM*,11%,-2,1%,?,-3
N/C(=N\OC(=O)c1ccc([N+](=O)[O-])cc1)c1ccc(Br)cc1,23%,5%,1,-14%,6%,·
O=[N+]([O-])c1ccc(N/N=C\c2cccnc2)nc1,84%,4%,6,-4%,19%,7
COCCn1c(SCC(=O)NCc2ccc(F)cc2)nc2ccccc21,?,2%,-1,-10%,?,-3
COc1ccc(N/N=C(\C#N)C(N)=O)cc1,20%,-36%,13*,-16%,47%,43
COc1ccc(-c2nn(-c3cccc([N+](=O)[O-])c3)c3c2cnc2cc4c(cc23)OCO4)cc1,·,·,·,0%,·,·
